In PubChem BioAssay (NCI):
About 79,000 compounds went through this panel and 15% of them were active in at least one assay; those are over-represented in the sample as a whole. Activity calls are given as the source filed them. No stated cut-off is given here; in the data, active means growth inhibition above about 70%; inactive means the rest.

Legend:
[1] = NCI Yeast Anticancer Drug Screen. Data for the rad50 strain (AID 155);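 further: 0% = growth of vehicle-only cultures of the same strain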; conditions: S. cerevisiae rad50 strain growth inhibition; at 50.0 µM; stronger effect = higher value
Outline: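 Inhibition values express reduced yeast growth in compound-treated cultures relative to vehicle-treated controls.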

[2] = NCI Yeast Anticancer Drug Screen. Data for the mec2-1 strain (AID 157); conditions: S. cerevisiae mec2-1 strain, at 50.0 µM, stronger effect = higher value
Outline: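 Compounds were applied to mec2-1 yeast cells. Their growth was then compared with that of vehicle-treated cultures to give growth inhibition.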

[3] = NCI Yeast Anticancer Drug Screen. Data for the sgs1 mgt1 strain (AID 161);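 further: 0% = growth of cultures given vehicle only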; conditions: S. cerevisiae sgs1 mgt1 strain, at 50.0 µM, stronger effect = higher value
Outline: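 This yeast growth screen uses a strain with defined DNA-repair lesions; compound-treated growth is compared with vehicle-treated growth.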

[4] = NCI Yeast Anticancer Drug Screen. Data for the cln2 rad14 strain (AID 165);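 further: 0% = growth equal to vehicle treated cultures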; conditions: S. cerevisiae cln2 rad14 strain, at 50.0 µM, stronger effect = higher value
Outline: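 Strain: cln2 rad14 yeast, altered in cell cycle control and DNA damage repair. Read-out: growth inhibition vs vehicle.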

[5] = NCI Yeast Anticancer Drug Screen. Data for the bub3 strain (AID 167); conditions: S. cerevisiae bub3 mutant strain, at 50.0 µM, stronger effect = higher value
Outline: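 Steps: expose the mutant yeast strain to compound; grow alongside vehicle-treated cultures; measure growth; express inhibition against the vehicle cultures.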

[6] = NCI Yeast Anticancer Drug Screen. Data for the mlh1 rad18 strain (AID 175); conditions: S. cerevisiae mlh1 rad18 strain growth inhibition; at 50.0 µM; stronger effect = higher value
Outline: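 A repair-deficient yeast strain is exposed to test compound, and growth is scored relative to vehicle-treated controls.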

Measured: growth inhibition

COc1cc(C#N)cc(OC)c1OC
inactive: [1] 26% | [2] -14.8% | [3] 2.85% | [4] 1.45% | [5] 1.85% | [6] -12.2%

Cc1cc(N(CCC#N)CCC#N)ccc1N=Nc1ccc(C(=O)O)cc1
inactive: [1] -30.9% | [2] -34.6% | [3] -13.7% | [4] -1.15% | [5] -2.9% | [6] -25%

CCC(=O)O[C@@H]1C2C(OC(C)=O)C34COC(C)([C@@H]3C3C(C[C@]3(C)OC(C)=O)[C@@H](OC(=O)c3ccccc3)C4=O)[C@H](OC(C)=O)[C@@]2(OC(C)=O)C[C@@H]1C (some centres not stated)
inactive: [1] 4.2% | [2] -6.65% | [3] 4.85% | [4] 0.45% | [5] 9.95% | [6] 4.35%

CCCCc1c2c(nc3c1CCCC3=O)C(=O)CCC2
inactive: [1] -11.3% | [2] -1.95% | [3] -14.7% | [4] 2% | [5] -2.45% | [6] -9.15%

COc1ccc(Nc2nc3c(N)cc(C(F)(F)F)cc3nc2-c2ccccc2)cc1
inactive: [1] 10.7% | [2] 2.65% | [3] -1.7% | [4] 25.9% | [5] 6.1% | [6] 1.4%

C/C(CC(=O)Nc1cccc([N+](=O)[O-])c1)=N\NC(=O)C[n+]1ccccc1
inactive: [1] 15.5% | [2] -16.9% | [3] -0.65% | [4] 19.1% | [5] 0.5% | [6] -3.35%

CC1=CC(C)=C(C#N)C2=S=C(c3ccccc3)C(=O)N12
inactive: [1] 6% | [2] 14.8% | [3] 22.5% | [4] 29.1% | [5] 19.9% | [6] 22.1%

O=[N+]([O-])C1CCCCC1
inactive: [1] -11.8% | [2] -34.6% | [3] 3.3% | [4] 17.6% | [5] -8.35% | [6] 14.1%

O=S(=O)([O-])c1ccc2c[n+]3ccccc3cc2c1
inactive: [1] -16.1% | [2] 5% | [3] -0.95% | [4] -44.6% | [5] 6.1% | [6] -10.3%

CC[Si](CC)(CC)[Si](c1ccccc1)(c1ccccc1)c1ccccc1
inactive: [1] 42.1% | [2] 32% | [3] 17.1% | [4] 8.8% | [5] -17.4% | [6] 48.8%

CCCCCCCCCCCCCCCC(=O)O[C@@H]1[C@@H](C)[C@@]2(O)[C@@H](C=C(CO)C[C@]3(O)C(=O)C(C)=C[C@@H]23)[C@H]2[C@]1(OC(C)=O)[C@]2(C)CO
inactive: [1] 14.8% | [2] 2.75% | [3] 20.1% | [4] 30.9% | [5] 21.1% | [6] -71.2%

O=C(O)C(CNCc1ccccc1)(c1ccccc1)c1ccccc1
inactive: [1] 5.55% | [2] -9.25% | [3] 10.3% | [4] 4.9% | [5] 1.3% | [6] 12.7%

CNc1c([N+](=O)[O-])cc2[nH]c(C)nc2c1[N+](=O)[O-]
inactive: [1] 22.4% | [2] 19.3% | [3] 42.9% | [4] 0.05% | [5] 0.95% | [6] 11.6%

COC(=O)c1ccccc1NC(=O)/C(=N\NC(C)(C)C)C(C#N)c1nc(-c2ccc([N+](=O)[O-])cc2)cs1 (configuration not stated)
inactive: [1] -4.35% | [2] 14% | [3] -0.6% | [4] 18.6% | [5] 26.1% | [6] -8.3%

COc1ccc(C2=C(N)c3cc(OC)ccc3C2=O)cc1
inactive: [1] 41.1% | [2] 12.3% | [3] 33% | [4] -0.3% | [5] 32.1% | [6] -24.8%

Cc1cccc(C(C)(C)C)c1NC(=O)CC1C(=O)Nc2ccccc2S1(=O)=O (configuration not stated)
inactive: [1] 4.85% | [2] 1.8% | [3] -4.4% | [4] 8.95% | [5] 9.5% | [6] 23.9%

COc1ccc(NC(=O)c2cc3cc(N=Nc4ccc(Br)cc4)ccc3oc2=O)cc1
inactive: [1] -30.9% | [2] 14.4% | [3] -15.2% | [4] 0.05% | [5] -28.5% | [6] -17.6%

CCC(C)N(C(=O)C(C)Br)C(C)CC (configuration not stated)
inactive: [1] 2.95% | [2] -9.4% | [3] -19.2% | [4] -39.2% | [5] -10% | [6] 5.9%

CCOC(=O)NC(=O)c1cn(CCCOC(=O)CCCCCCCCC(=O)OCCCn2cc(C(=O)NC(=O)OCC)c(=O)n(C)c2=O)c(=O)n(C)c1=O
inactive: [1] -16.4% | [2] -25.1% | [3] -25.2% | [4] 6% | [5] 4.3% | [6] -23.7%

COC(=O)[C@H]1[C@H]2C[C@@H]3c4[nH]c5cc(OC)ccc5c4CCN3C[C@H]2C[C@@H](OC(=O)c2cc(OC)c(OC)c(OC)c2)[C@@H]1OC
inactive: [1] 16.5% | [2] -14.2% | [3] -8.9% | [4] -3.65% | [5] 25.7% | [6] 12.8%

CC1OC(O[C@@H]2OC=C(C=O)[C@@]3(O)CC[C@H](C)[C@@H]23)C(O)C(O)C1O (some centres not stated)
inactive: [1] 16.2% | [2] -10.4% | [3] 9.1% | [4] 7.6% | [5] -6.1% | [6] -39.2%

CN1CC(=O)N2CCCCC2C(c2ccccc2)C1 (configuration not stated)
inactive: [1] -4.85% | [2] 2.85% | [3] -0.25% | [4] -34.7% | [5] -9.35% | [6] -1.25%

COc1ccc(C2CC(=O)Oc3ccccc3O2)cc1 (configuration not stated)
inactive: [1] 39% | [2] 16.4% | [3] 32.2% | [4] 27.9% | [5] 23.6% | [6] 38.1%

N#CC1C(C#N)C2CCC1C1N=NN(c3ccccc3)C21 (configuration not stated)
inactive: [1] -16.4% | [2] -12.1% | [3] -10.8% | [4] -19.1% | [5] 17.9% | [6] -28.6%

CN(C)c1ccc(C(=O)C2CCCCC2)cc1
inactive: [1] 29.1% | [2] 7.5% | [3] 13.6% | [4] -4.8% | [5] -5.2% | [6] 21.8%

O=c1ccc2c([nH]1)CCCC2
inactive: [1] -8.25% | [2] -8.25% | [3] -30.9% | [4] 1.35% | [5] -9.15% | [6] 0.55%

C=CCOc1ccc(Cl)cc1Br
inactive: [1] -1.8% | [2] -4.6% | [3] -2.65% | [4] -46.6% | [5] -3.35% | [6] -7.8%

COc1ccc2c(c1)OC[C@@H]1c3cc(O)c(OCc4ccccc4)cc3O[C@]21C
inactive: [1] 9.9% | [2] 40.8% | [3] 10.3% | [4] 53.5% | [5] 21.7% | [6] -26%

N#CC1(C(N)=O)OC1c1ccccc1Cl (configuration not stated)
inactive: [1] -3.1% | [2] -18.1% | [3] 1.3% | [4] -37.3% | [5] -7.1% | [6] -16.9%

O=C1C(Br)=C(c2ccccc2)C(c2ccccc2)=C1c1ccccc1
inactive: [1] 45.6% | [2] 25.9% | [3] 51% | [4] 21.9% | [5] 22.7% | [6] 55%

Cn1ncc2c(=O)[nH]c(NCCO)nc21
inactive: [1] 3.3% | [2] 1.25% | [3] 0.9% | [4] -16.9% | [5] 8.7% | [6] 0.4%

COc1ccc2c(=O)c(Cc3c[nH]c4ccccc34)coc2c1
inactive: [1] 27.6% | [2] 12% | [3] 29% | [4] -35.6% | [5] 9.85% | [6] 19.2%

O=C(Cc1ccccc1)NCc1ccccc1
inactive: [1] -1.7% | [2] -7.15% | [3] 13.9% | [4] -3.3% | [5] 2.55% | [6] 8.7%

O=CCCn1[nH]c(=O)ccc1=O
inactive: [1] 2.4% | [2] -4.65% | [3] 15.9% | [4] 20.2% | [5] 25.1% | [6] 12.9%

CCCCN(CCCC)CC(O)c1cc2ccc(Cl)cc2nc1-c1ccc(Cl)cc1 (configuration not stated)
active: [3] 85.5% | [6] 78.8%
inactive: [1] 65.2% | [2] 41.7% | [4] 8.35% | [5] -6.15%

CNCC(OC(C)C)c1ccc(O)c(O)c1 (configuration not stated)
inactive: [1] -3.3% | [2] -2.85% | [3] -0.05% | [4] -36.4% | [5] -19.2% | [6] 16.2%

COc1cc2nccnc2cc1OC
inactive: [1] 10.1% | [2] 7.05% | [3] 3.35% | [4] -7.45% | [5] 6.55% | [6] 21.2%
